Data published in PubChem BioAssay AID463173 (ICCB-Longwood Screening Facility, Harvard Medical School, 2010).
The campaign covered roughly 52,000 compounds. About 4,300 (8.3%) were called active. The sample as a whole holds a higher share of actives than the screen did. Unmarked numbers belong to inactive results. No stated cut-off is given here; in the data, active means survival mostly below about 52% (no sharp cut-off); inactive means mostly above about 56%.

What follows are compounds tested on DeltatarO mutant (assay: S. aureus survival, RN4220 and DeltatarO strains – OD600, teichoic acid synthesis inhibitors, primary screen (AID 463173)). Conditions: S. aureus RN4220 wild type/DeltatarO growth, OD600, 18 h, hits give low values, screened at 18.75 µg/mL (by protocol).

Row | Structure (SMILES) | survival
1 | CC(=O)N1CCc2c(sc3nc(SCC(C)C)n(-c4ccc(C)c(Cl)c4)c(=O)c23)C1 | 45% (active)
2 | CCOc1ccc2c(c1)sc1nc(=O)n(-c3ccc(Cl)c(Cl)c3)c(=O)n12 | 88%
3 | COc1ccc(C2C=C(c3ccc(Br)cc3)Nc3nnnn32)c(OC)c1 (stereo unspecified) | 84%
4 | CCCN(CCC)c1cc(C)nc2nc(-c3ccc(C(C)(C)C)cc3)nn12 | 103%
5 | CC(C)c1nnc(NC(=O)c2nc(S(=O)(=O)Cc3ccccc3)ncc2Cl)s1 | 46%
6 | Cc1ccccc1C(=O)N1CCC(C(=O)Nc2ccc(F)cc2F)CC1 | 67%
7 | COc1ccc(-c2cc(=O)oc3c4c(ccc23)OCN(Cc2ccccc2)C4)cc1 | 82%
8 | CCOc1ccc(NC(=O)C2CCCN(c3cnccn3)C2)cc1 (stereo unspecified) | 86%
9 | COCc1nc2ccccc2n1CCOc1cccc(C)c1 | 39% (active)
10 | CCOc1ccc(-n2nc(CO)c(C(=O)NCc3cccnc3)n2)cc1 | 44% (active)
11 | CCc1cccc(C)c1NC(=O)c1ccc2c(c1)CCN2S(=O)(=O)c1ccc(Cl)cc1 | 67%
12 | Cc1nc2nc(NC(=O)c3cccc(Cl)c3)[nH]n2c(=O)c1Cc1ccccc1 | 111%
13 | COc1ccccc1CNC(=O)c1cc2c(s1)-c1ccccc1OC2 | 61%
14 | Cc1ccccc1OCCCCn1nnc2sc3c(c2c1=O)CCC(C)C3 (stereo unspecified) | 65%
15 | Cn1c(-c2ccccc2)cnc1NC(=O)c1ccc(F)cc1 | 81%
16 | O=C(NCc1cccc(Cl)c1)c1cc2c(s1)-c1ccccc1SC2 | 64%
17 | CCc1nnc2c(NCc3cccc(OC)c3)nc3ccccc3n12 | 89%
18 | COc1ccc(NC(=O)c2c(NC(=O)c3cccc(C)c3)sc3c2CCC3)cc1 | 64%
19 | COc1ccc(CNC(=O)CCc2nc3cccnc3n2Cc2ccccc2)cc1 | 120%

Row | Structure (SMILES) | survival
20 | CCN(c1ccccc1)c1ncnc2c1cnn2-c1ccc(OC)cc1 | 52% (active)
21 | COc1ccc(C(=O)/C=C/c2cn(CC(O)CN3CCc4ccccc43)c3ccccc23)cc1 (stereo unspecified) | 58%
22 | O=S(=O)(Nc1ccc(Cl)cc1)c1ccc(NS(=O)(=O)c2ccc3c(c2)OCCO3)cc1 | 38% (active)
23 | CCOCN(C(=O)Cn1c(CC(C)C)nc2ccccc21)c1c(C)cccc1CC | -12% (active)
24 | O=C(CN1CCSc2ccccc21)N1CCCCC1 | 78%
25 | Cc1ccc(N2C(=O)CSC23C(=O)N(CC(=O)NC2CCCCC2)c2ccccc23)cc1C (stereo unspecified) | 94%
26 | COc1ccc(CCNC(=O)Cn2c(-c3cccs3)cc3cc(F)ccc32)cc1OC | 83%
27 | CCC(Sc1nc2nccnc2c(=O)n1Cc1ccc(F)cc1)C(=O)NC1CCCCC1 (stereo unspecified) | 42% (active)
28 | O=C(Nc1cc2c(cc1C(=O)c1ccccc1Cl)OCCO2)c1ccc(Br)cc1 | 66%
29 | COc1cccc(C(=O)Nc2c3c(nn2-c2ccc(C)cc2C)CS(=O)(=O)C3)c1OC | 116%
30 | CCOC(=O)c1cc2c(=O)n3ccccc3nc2n(CCCOC)c1=NC(=O)c1cc2ccccc2o1 | 65%
31 | CC(C)c1cnc2c(c1SCC(=O)N1CCCCC1)c(=O)n(C)c(=O)n2C | 107%
32 | Cc1ccc(CSc2oc(-c3cccs3)nc2S(=O)(=O)c2ccccc2)cc1 | 65%
33 | COC(=O)c1ccc(NC(=O)CN2CCCN(Cc3ccc(Cl)cc3)S2(=O)=O)cc1 | 94%
34 | CCOC(=O)c1cc2occc2n1CCc1ccccc1 | 101%
35 | CCOC(=O)c1sc(NC(=O)c2cc(-c3ccc(F)cc3)on2)c(C(=O)OCC)c1C | 65%
36 | COc1ccc(NC(=O)CSc2nc(-c3ccco3)cc(C(F)(F)F)n2)cc1Cl | 38% (active)
37 | CN1CCN(C(CNC(=O)C(=O)Nc2ccccc2C#N)c2ccc3c(c2)OCO3)CC1 (stereo unspecified) | 73%
38 | COC(=O)c1ccc(C2c3c(-c4ccccc4O)n[nH]c3C(=O)N2Cc2cccnc2)cc1 (stereo unspecified) | 72%

Row | Structure (SMILES) | survival
39 | Cc1ccc(-n2c(=O)c3c4c(sc3n(CC(=O)Nc3cccc(Cl)c3)c2=O)CCCCC4)cc1C | 105% (active)
40 | Cc1cccc(NC2=CC(c3cccc(Br)c3)N(c3cccc(C)c3)C2=O)c1 (stereo unspecified) | 137%
41 | Cc1ccc(C(=O)N2CCc3cc(CNC(=O)COc4ccccc4)ccc32)cc1 | 89%
42 | Cc1ccc(C)c(N2CCN(C(=O)C3CCN(C(=O)c4cc5sccc5n4C)CC3)CC2)c1 | 54%
43 | CCc1ccc(NC(=O)Cn2c(=O)n(Cc3ccc(C)cc3)c(=O)c3cccnc32)cc1 | 88%
44 | O=C(NCCN1CCCCC1)c1ccc(Cn2c(SCc3cccc(F)c3)nc3cccnc32)cc1 | 103%
45 | COc1ccc2nc(NC(=O)c3nc(S(=O)(=O)Cc4ccccc4)ncc3Cl)sc2c1 | 77%
46 | C#CCOc1ccc(C2C3=C(CCCC3=O)N(CCC(=O)O)C3=C2C(=O)CCC3)cc1 | 70%
47 | CCC(C(=O)Nc1cc(-c2cn3cccnc3n2)ccc1C)c1ccccc1 (stereo unspecified) | 91%
48 | O=C(Cn1c(SCC(=O)N2CCc3ccccc32)nc2ccccc21)NC1CC1 | 77%
49 | COc1ccc(CCNC(=O)C2CCCN(S(=O)(=O)c3ccc4c(c3)oc(=O)n4C)C2)cc1OC (stereo unspecified) | 72%
50 | CCOCCc1nn2c(=O)cc(COC(=O)c3ccco3)nc2s1 | 88%
51 | COc1cc2c(cc1NC(=O)C(C)Oc1ccc(Cl)cc1Cl)oc1ccccc12 (stereo unspecified) | 38% (active)
52 | CCCC(=O)N1CCCC(c2nc(-c3cccs3)no2)C1 (stereo unspecified) | 107%
53 | CCOC(=O)C(CC)Sc1nnc2[nH]c(=O)cc(C)n12 (stereo unspecified) | 52% (active)
54 | Cc1ccc(C(=O)O)cc1-n1c(C)ccc1-c1ccccc1 | 59%
55 | CCCCn1cc(S(=O)(=O)c2ccc(Cl)cc2)c(=O)c2cc(F)c(N3CCCC(C)C3)cc21 (stereo unspecified) | 117%
56 | CC(C)CCNC(=O)C1CCN(C(=O)N2CCOc3ccc(Cl)cc32)CC1 | 52%
